# According to PubChem BioAssay AID651926 (Vanderbilt Specialized Chemistry Center, 2012):
# Activity calls are given as the source filed them. How the calls were made is not given here.
# Molecular target: Histone deacetylase 2 (Homo sapiens) (UniProt Q92769)
# Test: HDAC2 enzyme inhibition, profiling panel, selectivity assay for E-cadherin restoration project, biochemical, HDAC isoform panel (AID 651926)
# Histone deacetylase 2 (Homo sapiens), sequence (Q92769 whole entry, looked up, canonical isoform): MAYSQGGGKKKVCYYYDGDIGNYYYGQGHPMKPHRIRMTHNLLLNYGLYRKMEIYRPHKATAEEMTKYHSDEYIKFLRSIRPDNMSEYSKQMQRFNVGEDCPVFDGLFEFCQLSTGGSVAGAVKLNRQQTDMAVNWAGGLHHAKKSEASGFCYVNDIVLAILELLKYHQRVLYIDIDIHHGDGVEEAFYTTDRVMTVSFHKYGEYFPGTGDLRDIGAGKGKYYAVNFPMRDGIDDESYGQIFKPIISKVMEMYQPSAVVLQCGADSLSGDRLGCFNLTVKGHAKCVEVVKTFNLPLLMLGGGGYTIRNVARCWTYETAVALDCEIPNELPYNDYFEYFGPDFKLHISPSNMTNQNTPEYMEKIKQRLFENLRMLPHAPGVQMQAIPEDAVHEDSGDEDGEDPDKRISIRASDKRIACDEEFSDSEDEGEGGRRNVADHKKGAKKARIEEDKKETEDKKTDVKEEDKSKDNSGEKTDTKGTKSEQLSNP
structure (smiles),measurement,value
O=C(NCCCNC(=O)c1ccc[nH]c1=O)c1cc(-c2ccccc2)on1,outcome,inactive
